The list is not random: actives were taken first. Their share in the collection is about 11%.
Autophagy mod: autophagy modulators in MEF cells, primary screen, imaging, high-content, MEF GFP-LC3. MEF GFP-LC3 puncta imaging; test concentration mostly 10 µM. calls only at 10 µM (by protocol). 190,000 compounds, 0.98% hits;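 active = percentage of spot-positive cells more than 3 SD above its plate mean, without a fluorescence outlier flag or 80% toxicity; inconclusive = no clear call, values can overlap the other calls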;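 also: spot-positive cell cutoff set from DMSO-treated cells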
WT yeast gro inh: growth inhibition of WT strain, primary screen, mitochondrial fusion inhibitor project, WT and mutant strains, chemical genetic | inhibition, % at 10 µM | 190,000 compounds, 2.1% hits | mitochondrial fusion phenotypic screen; in the data active = inhibition above about 58%; tested in S. cerevisiae
L major viab: Leishmania major promastigote growth inhibition, primary screen | 200,000 compounds, 9% hits | Leishmania major promastigotes, resazurin fluorescence viability | inhibition, % at 10 µM; in the data active = inhibition above about 50%;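 also: promastigotes grown with compound for 44 hours at 28 °C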
Ins promoter up: insulin promoter activators in MIN6 cells, imaging, high-content screening, mouse beta cells | AID 1625, 2009 | z-score at 5 µM | MIN6 insulin promoter-GFP reporter; stronger effect = higher value | 190,000 compounds, 0.3% hits;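 active = z-score above 3 at 5 µM with at least 500 cells counted in the well; inconclusive = wells under 500 cells, flagged as cytotoxic or low count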
Insulin prom inh: inhibitors of insulin promoter-driven GFP, primary screen, imaging, TRM-6 cells (human fetal islet line), eGFP reporter, cell count; inhibition, % at 2 µM; reporter expression induced with tamoxifen; 130,000 compounds, 0.9% hits;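 active = inhibition above the mean plus 3 SD, with well images judged a real hit on visual review, cut at about 60% in these data, passing the limit was not always enough; inconclusive = inhibition over the cutoff but images rejected on review; inactive = inhibition not above the cutoff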
The depositor's hits bear a star.

`CC1(c2ccc(Cl)cc2)NC(=S)N2C1NC(=S)N2c1ccccc1` (stereo unspecified) gave Ins promoter up -0.1.
Screening CCOc1ccc2[nH]c(=O)c(CN(CC3COCCO3)C(=O)c3ccc(C)cc3)cc2c1 (stereo unspecified) returned Autophagy mod inactive, WT yeast gro inh -20, L major viab 93* and Ins promoter up 0.03.
For CCc1ccc(NC2=CC(=O)CC(c3ccco3)C2)cc1 (stereo unspecified) the results were Autophagy mod inactive, L major viab 63*, Ins promoter up 0.26 and Insulin prom inh 0.
Screening OC(CNCc1ccccc1)c1ccccc1 (stereo unspecified) returned Ins promoter up 0.11.
For Cc1ccc(NC(=O)NCC2CCN(Cc3cccc(Cl)c3)CC2)cc1Cl the results were Autophagy mod inactive, WT yeast gro inh 82*, L major viab 87* and Ins promoter up -0.94.
c1ccc2c(c1)NCCS2 was read as Autophagy mod inactive, WT yeast gro inh 14, L major viab 1 and Ins promoter up -0.2.
Screening CCN(CC(=O)Nc1cccc(C#N)c1)CC(=O)Nc1cccc(OC)c1 returned Autophagy mod inactive, WT yeast gro inh 3, L major viab 44, Ins promoter up -0.58 and Insulin prom inh -150.
CC(C)(C)c1nnc(NC(=O)CN2C(=O)C3C4C=CC(C4)C3C2=O)s1 (stereo unspecified) was read as Autophagy mod inactive, WT yeast gro inh 7, L major viab 0, Ins promoter up 0.24 and Insulin prom inh 75*.
For CCOc1ccccc1N1CC(C(=O)Nc2cccc(S(=O)(=O)N3CCCCC3)c2)CC1=O (stereo unspecified) the results were Autophagy mod inactive, WT yeast gro inh -4, L major viab -2 and Ins promoter up 0.54.
`CC(C)CCn1nc(C(=O)Nc2nc3c(s2)CCCC3)c2ccccc2c1=O` gave Autophagy mod inactive, WT yeast gro inh 31, L major viab 65*, Ins promoter up -3.6 and Insulin prom inh 46.
CCOC(=O)CN(C(=O)CSc1nnc(Cc2ccccc2)n1-c1ccc(C)cc1)c1ccccc1 was read as Autophagy mod inactive, WT yeast gro inh 7, L major viab 99* and Insulin prom inh -7.
For COc1ccc(C(=O)NCC(=O)N/N=C/c2cn[nH]c2-c2ccccc2)cc1 the results were Autophagy mod inactive, WT yeast gro inh -1, L major viab -4 and Insulin prom inh -15.
For CCn1c(SCC(=O)Nc2cc(C)on2)nc2sc3c(c2c1=O)CCCC3 the results were Autophagy mod active, WT yeast gro inh -10, L major viab 0, Ins promoter up 0.32 and Insulin prom inh 52.
Screening COc1ccc2[nH]cc(C(=O)CN3CCN(C/C=C/c4ccccc4)CC3)c2c1 returned Autophagy mod inactive, WT yeast gro inh -11, L major viab 98* and Ins promoter up -1.4.
Screening COC(=O)c1c(NC(=O)CN2CCCc3ccccc32)sc(C)c1C returned Autophagy mod inactive, WT yeast gro inh -13, L major viab 89*, Ins promoter up 0.48 and Insulin prom inh -40.
For O=C1CC(N2CCN(C/C=C/c3ccccc3)CC2)C(=O)N1Cc1cccs1 (stereo unspecified) the results were Autophagy mod inactive, WT yeast gro inh 8, L major viab 89*, Ins promoter up 0.11 and Insulin prom inh -39.
`Cc1cc(NC(=O)C2CCCC2)nc2c1c(=O)oc1ccccc12` gave Autophagy mod inactive, WT yeast gro inh 26, L major viab 25, Ins promoter up 0.11 and Insulin prom inh 17.
CCN(CC)S(=O)(=O)c1cccc(NC(=O)COC(=O)CCC(=O)c2ccc(F)cc2)c1 was read as Autophagy mod inactive, WT yeast gro inh 8, L major viab -5, Ins promoter up 0.02 and Insulin prom inh -8.
For O=C(Nc1ccccc1N1CCOCC1)c1cc(F)cc(F)c1 the results were Autophagy mod inactive, WT yeast gro inh 74*, L major viab 7 and Ins promoter up 1.6.
`CC(=O)N1CC(=O)N(Cc2ccccc2)/C(=C/c2ccccc2)C1=O` gave Autophagy mod inactive, WT yeast gro inh -26, L major viab -4 and Ins promoter up -0.58.
CC(Oc1ccc(F)cc1)C(O)CCN(C)C (stereo unspecified) was read as Autophagy mod inactive, WT yeast gro inh 0, L major viab -4, Ins promoter up -0.05 and Insulin prom inh -33.
